Calls of active or inactive are those of the source. The calls were made as follows: active = hit-call score of the fitted dose curve at least 0.9, where 1 is the maximum; inactive = score below 0.9.

The assay can be described thus: APR_HepG2_CellCycleArrest_1hr: Apredica 1-hour HepG2 Assay for Cell Cycle Arrest (AID 2282666). The note with it: high-content imaging, actives raise or lower the signal. The protocol: APR_HepG2_1hr is a cell-based, multiplexed-readout assay that uses HepG2, a human liver cell line, with measurements taken at 1 hour after chemical dosing in a 384-well plate.APR_HepG2_CellCycleArrest_1hr is one of 10 assay component(s) measured or calculated from the APR_HepG2_1hr assay. It is designed to make measurements of cell phenotype, a form of morphology reporter, as detected with fluorescence intensity signals by HCS Fluorescent Imaging technology.Data from the assay component APR_HepG2_CellCycleArrest_1hr was analyzed into 1 assay endpoint. This assay endpoint, APR_HepG2_CellCycleArrest_1hr, was analyzed with bidirectional fitting relative to DMSO as the negative control and baseline of activity. Using a type of morphology reporter, measures of all nuclear dna for gain or loss-of-signal activity can be used to understand the signaling at the pathway-level as they relate to the gene . Furthermore, this assay endpoint can be referred to as a primary readout, because this assay has produced multiple assay endpoints where this one serves a signaling function. To generalize the intended target to other relatable targets, this assay endpoint is annotated to the cell cycle intended target family, where the subfamily is arrest.
Cells were treated with dimethyl sulfoxide (DMSO) as a solvent control at a final concentration of 0.5% v/v or with compounds in DMSO with a resulting final DMSO concentration of 0.5% v/v. Compound treatment was done at concentrations of 0.39, 0.78, 1.56, 3.12, 6.24, 12.5, 25, 50, 100, and 200 uM in duplicate on each plate. Cells were treated with compounds for 1, 24, or 72 hr. Carbonyl […] m-chloro-phenylhydrazone (CCCP) and taxol were used as positive controls for mitochondrial function and cytoskeletal stability, respectively; DMSO served as the negative control for this experiment. Cells were fixed by the direct addition of 50 uL formaldehyde in Hank's Balanced Salt Solution (HBSS) to a final concentration of 3.7%. After incubation in the fixation medium for 30 min at room temperature (293-298 K), cells were rinsed twice with HBSS and treated with cell permeabilization buffer (16 uL of 0.5% Triton X-100) for 10 min at room temperature (293-298 K) before labeling. For mitochondrial membrane potential and mitochondrial measurements, pre-fixed cells were incubated with 50 uL of MitoTracker Red CMXRos (Invitrogen) at a concentration of 250 nM for 30 min before fixation. In the remaining cases, post-fixed cells were labeled by incubation with a multiplexed mixture of primary antibodies in HBSS for 60 min at room temperature (293-298 K) to detect immunoreactivity of c-Jun (1:500), phospho-histone H3 (1:100), phospho-histone H2A.x (1:200), p53 (1:400), alpha-tubulin (1:200) and Hoechst 33342 (2 ug/mL). Cells were labeled for multiplexed imaging on two separate plates: a) Hoechst 33342, MitoTracker Red, phospho-histone H3, and alpha-tubulin, and b) Hoechst 33342, phospho-histone H2A.x, and c-Jun. A final rinse with HBSS (50 uL) was performed before analysis. The primary and secondary antibodies for the proteins were phospho-histone H3 (rabbit anti-phospho-histone H3 and FITC-donkey anti-rabbit IgG), phospho-histone H2A.x (mouse anti-phospho-histone H2A.x and FITC-donkey anti-mouse IgG), c-Jun (rabbit anti-phospho-c-Jun and Cy3-donkey anti-rabbit IgG), p53 (sheep anti-p53 and Cy5-donkey anti-sheep IgG), alpha-tubulin (mouse anti-alpha-tubulin and Cy5-donkey anti-mouse IgG). These antibodies are available as the CellCiphr HepG2 assay kit (Millipore).Digital images of each well were captured using a Cellomics ArrayScan VTI (Thermo Scientific Cellomics) (0.8 NA objective, 0.63x optical coupler, and XF-93 filter set) at 20x magnification. The images were acquired using the autofocus feature of the ArrayScan instrument, which entails the following steps. First, the camera focuses on channel 1 (Hoechst 33342), where nuclei are identified. Second, a Z offset of 1 um is used for capturing mitochondria (MitoTracker Red). […]
Take `CCNc1nc(Cl)nc(NC(C)C)n1`: the call was inactive.
As for `Cc1cc(Cl)ccc1OCC(=O)O`, the result was inactive.
As for `COc1cnc(OC)n2nc(NS(=O)(=O)c3c(OCC(F)F)cccc3C(F)(F)F)nc12`, the result was inactive.
On the same count and under the same terms, next, `Cc1ccc(-c2c(Cl)nc(C#N)n2S(=O)(=O)N(C)C)cc1`: “inactive”; `CCCCC(CC)COC(=O)c1ccccc1C(=O)OCC(CC)CCCC` (stereo not given): “inactive”; `Cc1c(F)c(F)c(COC(=O)C2C(/C=C(\Cl)C(F)(F)F)C2(C)C)c(F)c1F` (stereo not given): “inactive”.
On the same count and under the same terms, next, `N#Cc1nn(-c2c(Cl)cc(C(F)(F)F)cc2Cl)c(N)c1S(=O)C(F)(F)F` (stereo not given): “inactive”.
As to `C#CCOS(=O)OC1CCCCC1Oc1ccc(C(C)(C)C)cc1` (stereo not given), the result was inactive.
On the same count and under the same terms, next, `CC(Oc1ccc(Cl)cc1Cl)C(=O)O` (stereo not given): “inactive”.
Take `N#Cc1cc(Br)c(O)c(Br)c1`: the outcome was inactive.
On to `C=CC1(C)OC(=O)N(c2cc(Cl)cc(Cl)c2)C1=O` (stereo not given), for which the compound was classed as inactive.
For `OC(c1ccc(Cl)cc1)(c1cncnc1)c1ccccc1Cl` (stereo not given), the compound was called inactive.
On to `COc1nc(C)nc(NC(=O)NS(=O)(=O)c2ccccc2CCC(F)(F)F)n1`, for which the result was inactive.
Turning to `CCNc1nc(Cl)nc(NCC)n1`, the result was inactive.
For `CC(C)C1(C)N=C(c2nc3ccccc3cc2C(=O)O)NC1=O` (stereo not given), the outcome was inactive.
For `CCCC1COC(Cn2cncn2)(c2ccc(Cl)cc2Cl)O1` (stereo not given), the result was inactive.
Regarding `COP(=S)(OC)Oc1nc(Cl)c(Cl)cc1Cl`, the compound was classed as inactive.
Same read-out and setting: the value for `CON(C)C(=O)Nc1ccc(Cl)c(Cl)c1` was “inactive”; that for `C=CCC1=C(C)C(OC(=O)C2C(C=C(C)C)C2(C)C)CC1=O` (stereo not given) was “inactive”; that for `CNC(=O)ON=CC(C)(C)SC` was “inactive”.
As for `O=C(Nc1ccccc1)Nc1ccnc(Cl)c1`, the outcome was inactive.
As to `CCOC(=O)CC(SP(=S)(OC)OC)C(=O)OCC` (stereo not given), the compound was classed as inactive.
For the compound `CNC(=S)S`, the compound was called inactive.
Take `CO/C=C(/C(=O)OC)c1ccccc1Oc1cc(Oc2ccccc2C#N)ncn1`: the outcome was inactive.
Regarding `CCCCOC(=O)c1ccccc1C(=O)OCCCC`, the call was inactive.
On the same count and under the same terms, the value for `COP(N)(=O)SC` (stereo not given) was “inactive”; that for `COC(=O)C(C)Oc1ccc(Oc2ccc(Cl)cc2Cl)cc1` (stereo not given) was “inactive”; that for `C=CCC1=C(C)[C@@H](OC(=O)[C@@H]2[C@@H](C=C(C)C)C2(C)C)CC1=O` was “inactive”.
As for `CCOc1cc(Oc2ccc(C(F)(F)F)cc2Cl)ccc1[N+](=O)[O-]`, the call was inactive.
As for `CC(C)Oc1cc(-n2nc(C(C)(C)C)oc2=O)c(Cl)cc1Cl`, the compound was called inactive.
On the same count and under the same terms, the value for `CCOP(=S)(OCC)SCn1c(=O)oc2cc(Cl)ccc21` was “inactive”; that for `CCc1nn(C)c(C(=O)NCc2ccc(C(C)(C)C)cc2)c1Cl` was “inactive”; that for `CCCCNC(=O)OCC#CI` was “inactive”.
With `O=C(O)COc1nc(Cl)c(Cl)cc1Cl`, the compound was classed as inactive.
Still for that read-out and setting: the value for `CCOC(=O)C(Cl)Cc1cc(-n2nc(C)n(C(F)F)c2=O)c(F)cc1Cl` (stereo not given) was “inactive”; that for `COC(=O)C=C(C)OP(=O)(OC)OC` was “inactive”.
Same read-out and setting: the value for `CCCCNC(=O)n1c(NC(=O)OC)nc2ccccc21` was “inactive”; that for `O=C(O)c1nc(Cl)ccc1Cl` was “inactive”.
With `CS/C(C)=N/OC(=O)N(C)SN(C)C(=O)O/N=C(\C)SC`, the call was inactive.
Consider `CCCN(CCC)c1c([N+](=O)[O-])cc(S(N)(=O)=O)cc1[N+](=O)[O-]`, for which the AC50 is 108 µM (active).

Source of the values: PubChem BioAssay (EPA / NIEHS).
